# From ChEMBL document CHEMBL4513216, “Probing the Open Global Health Chemical Diversity Library for Multistage-Active Starting Points for Next-Generation Antimalarials” (ACS Infect Dis, 2020)
# In all, about 69,000 compounds went through this assay and about 8,600 (12%) showed an effect of 50% or more. This is one part of a sample in which strong results are shown more often than they occur.
# Test system: Plasmodium berghei
# Assay: Screen against P. berghei liver stage (PbLuc), transformed with Luciferase, at 10uM
# Type: functional, HepG2
# Conditions: tested at 10 uM
row,SMILES,INHIBITION [%]
1,O=C1CCN(C(=O)c2csc(-c3ccc(C(F)(F)F)cc3)n2)CCN1,-1.26
2,O=C(CCn1cccn1)N1CCC(c2nnc(-c3ccsc3)o2)CC1,5.86
3,Cc1cc(-c2nccs2)nc(C2CCN(Cc3ccc(F)cc3)CC2)n1,52.7
4,Cc1ccc(-c2nc(CC3CCN(C)CC3)no2)cc1N1CCNC1=O,14.1
5,COCCN(Cc1ccncc1)C(=O)C1COc2ccccc2C1 (centres undefined),45.8
6,COc1ccc(N2CCN(C(=O)[C@@H]3C[C@@H](O)CN3)CC2(C)C)cc1,35.3
7,CCN1CC2(CCC1=O)CCN(C(=O)c1cn3cccnc3n1)CC2,-13.6
8,Cc1nnc2n1CCN(C(=O)c1cn(-c3ccccc3)nn1)C2,-53.6
9,O=C(COc1cccc2c1CCC2=O)NCCc1cccs1,63.7
10,O=C(NCc1cccnc1)c1nc2c(s1)CCCN2C(=O)C1CC1,27.6
11,O=C(NCc1ccccc1)C1=NOC2(CCNC2)C1 (centres undefined),24.5
12,CC(=O)Nc1nc(C(=O)Nc2ccc(F)cc2)cs1,31.1
13,Cn1ccc(C(=O)NC2CCC23CCN(Cc2ccc(F)cc2)CC3)c1 (centres undefined),-9.02
14,Cc1nnc(N2CC[C@H]3C[C@@H](C(=O)N4CCCC4)O[C@H]3C2)s1,-0.388
15,CCCC(=O)NC1CCCN(c2cncc(Br)c2)C1 (centres undefined),55.4
16,COCCN1CCc2cc(C(=O)N(C)C)c(NC(C)C)nc2CC1,18.1
17,CN(C)CCCNC(=O)c1cc(Cl)ccc1Cl,4.93
18,N#Cc1ccc(CN2CCN(C(=O)c3cc(C4CC4)[nH]n3)CC2)cc1,84.2
19,Cc1cc(Br)c(O)c(C(=O)N2CCC(CN3CCCCCC3)CC2)c1,28.1
20,CNc1cc(C2CCCN(C(=O)c3ccc(=O)[nH]n3)C2)ccn1 (centres undefined),15.5
21,COC[C@@]12CCC[C@@H]1CN(C(=O)COC1CCCC1)C2,32.5
22,O=C(O)c1ccnc(-c2ccnc(NCCc3nc4c(s3)CCC4)n2)c1,30.9
23,Cc1ncc(CN2CCC(c3ccnn3C)CC2)n1-c1ccccc1,77.2
24,COc1ccc(-c2cnc(CN3CCCC3CO)o2)cc1 (centres undefined),15.1
25,COc1ccc(CNC(=O)N2CCc3sccc3C2)cc1O,-45
26,O=C(NCC[S+]([O-])Cc1ccccc1)c1ccc2[nH]c(=O)[nH]c2c1 (centres undefined),35.2
27,CCn1nccc1CNC(=O)CCC1CCCC1,13

row,SMILES,INHIBITION [%]
1,Cc1cnn(CC2CCCN2C(=O)c2ccc(F)cc2Cl)c1 (centres undefined),-81.1
2,Cc1cc(C(=O)Nc2cc(C3CC3)n[nH]2)c2c(C)nn(C)c2n1,0.991
3,O=C(CO[C@@H]1CC[C@H]2[C@H]1OCCN2Cc1ccccn1)N1CCCC1,54.1
4,CN(C)C(=O)CN1C[C@H]2CC[C@@H](C1)N(Cc1ccc(Cl)cc1Cl)C2,19.1
5,Cn1cccc1C(O)CNS(=O)(=O)c1ccccc1Br (centres undefined),-29.2
6,CC(C(=O)NCc1ccc(N2CCCC2)nc1)n1cncn1 (centres undefined),21.6
7,Cn1ccnc1CN1CCC2(CC1)Cc1ccccc1CNC2=O,23.6
8,Cc1ccccc1C(C(=O)N(C)CCc1cn[nH]c1)N(C)C (centres undefined),54.4
9,CN(Cc1ccsc1)C(=O)CN1CCc2c(ncn2C)C1,-1.15
10,CN(Cc1ccsc1)C(=O)CN1CCOC(Cn2cncn2)C1 (centres undefined),5.7
11,CNCC(=O)N1CC(c2cc(Nc3nc(C)cs3)nc(C)n2)C1,-47.8
12,NC(=O)COc1ccc(CNCc2cc(F)cc(F)c2)cc1,-28
13,Cc1cc(C)c(CNC(=O)N2CCOC(c3ccccc3)C2)c(=O)[nH]1 (centres undefined),31.9
14,Cc1nn(C)cc1C1SCC(=O)Nc2c1c(O)nn2C(C)C (centres undefined),30.5
15,CC(C)OCCCNC(=O)CS(=O)(=O)Cc1ccc(C(C)C)cc1,7.67
16,CC(C)N1CCCCC1c1nc(N(C)C)ncc1I (centres undefined),-9.51
17,COCCn1ccc(=O)c(OCC(=O)Nc2ccc(OC)c(Cl)c2)c1C,-38
18,Cc1cccc(OCC(O)CN2CCN(c3nccs3)CC2)c1 (centres undefined),77.4
19,CCOC(=O)c1sc(NC(=O)c2cc(=O)c(OC)c[nH]2)nc1C,8.12
20,c1cnn(CC2CN(c3ncnc4sccc34)CCO2)c1 (centres undefined),45
21,Cc1cc(C)c2c(OCC(=O)N(C)CC(=O)NC(C)C)nn(C)c2n1,-0.275
22,COc1cc2cc3c(nc2cc1OC)OCCN(CC1CC1)C3,-7.66
23,Cn1nccc1-c1ccc2nc(C3CCNCC3)nn2c1,-3.33
24,CN1CCOC(CNCc2coc(-c3cccc(Cl)c3)n2)C1 (centres undefined),33.7
25,COCCN(Cc1ccoc1)S(=O)(=O)c1ccc(F)c(Cl)c1,-31.7
26,CCOCC1CN(CC2CC2)Cc2nn(CC3CC3)cc21 (centres undefined),29
27,CCCOc1ccc(C(=O)N2CC[C@@H]3CC[C@H](C2)N3)cc1Cl,-4.4
